High-throughput results as filed in PubChem BioAssay.
IL-1B inflam inh = inflammasome signaling inhibition, IL-1 beta readout; THP-1 LPS/ATP IL-1B secretion, AlphaLISA, 16 h; active compounds read low; activity change, % at 57.5 µM; 360,000 compounds, 4.7% hits; AID 743279; in the data active = activity change below about -50%; inconclusive = mostly about -30% to -49%
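Secreted IL-1B measured by AlphaLISA bead assay after 16 h compound exposure of THP-1 cells; compounds (final up to 57.5 uM) added 1 h before LPS (250 ng/mL) and ATP (1.25 mM) stimulation; lower signal means less secretion.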
DT40 TDP1 CPT = growth inhibition of DT40 Tdp1-/-;hTDP1 cells with camptothecin (screen for TDP1 inhibitors) | chicken DT40 Tdp1-/-;hTDP1 cells + 20 nM CPT, ATP luminescence, 48 h | Potency, µM (titrated, usually from 46.2 µM), most hits filed as inhibitors | 420,000 compounds, 12% hits | AID 686979; note: nearly all actives have a fitted effect of over 55% in size
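Chicken DT40 Tdp1-/- cells complemented with human TDP1, 400 cells/well, exposed to compounds plus 20 nM camptothecin for at least 48 h at 37 C; viability read as ATP content by CellTiter-Glo luminescence.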
TDP1 cell noCPT = qHTS for Inhibitors of human tyrosyl-DNA phosphodiesterase 1 (TDP1): qHTS in cells in absence of CPT; 420,000 compounds, 15% hits; DT40 Tdp1-/- hTDP1 cells, no CPT, ATP luminescence, 48 h; Potency, µM (titrated, usually from 46.2 µM), usual class: inhibitors; note: nearly all actives have a fitted effect of over 55% in size
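Chicken DT40 Tdp1-/- cells stably complemented with human TDP1 were seeded at 400 cells/well with DMSO in place of 20 nM camptothecin. After compound pinning, cells grew at least 48 hr at 37 °C; viability read by CellTiter-Glo luminescence.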
Six1-Eya2 blk = Six1/Eya2 interaction inhibition | activity change, % (concentration not given with the values) | AlphaScreen GST-Six1/His-Eya2 binding, biochemical; active compounds read low | Q15475+O00167 | 360,000 compounds, 0.56% hits; in the data active = activity change below about -65%; inconclusive = mostly about -30% to -63%
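Homogeneous AlphaScreen proximity assay pairing GST-Six1 with His-tagged Eya2 (added as 5X mix: 250 nM and 500 nM) in 50 mM Tris pH 8.0, 300 mM NaCl, 1 mM TCEP. Glutathione donor and nickel acceptor beads; 1 h, 37 °C, dark.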
CtBP-E1A inh = CtBP/E1A binding inhibition; activity change, % (no concentration beside the values); AlphaScreen GST-E1A/His-CtBP binding, 1536-well; active compounds read low; AID 651724; 340,000 compounds, 0.49% hits; in the data active = activity change below about -65%; inconclusive = mostly about -30% to -63%
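In 5 uL wells, 23 nL compound meets equimolar GST-E1A and His-CtBP (5X stock 125 nM each) for 2 h, 37 °C. Beads (5X, 50 ug/mL) then 1 h, 37 °C, dark.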
TDP1 inh = blocks human tyrosyl-DNA phosphodiesterase 1; Potency, µM (highest dose often 130 µM), most hits filed as inhibitors; Q9NUW8; AID 485290; 350,000 compounds, 0.28% hits; recombinant TDP1, AlphaScreen DNA substrate cleavage; note: nearly all actives have a fitted effect of over 40% in size
Target sequence (Q9NUW8 whole entry, looked up): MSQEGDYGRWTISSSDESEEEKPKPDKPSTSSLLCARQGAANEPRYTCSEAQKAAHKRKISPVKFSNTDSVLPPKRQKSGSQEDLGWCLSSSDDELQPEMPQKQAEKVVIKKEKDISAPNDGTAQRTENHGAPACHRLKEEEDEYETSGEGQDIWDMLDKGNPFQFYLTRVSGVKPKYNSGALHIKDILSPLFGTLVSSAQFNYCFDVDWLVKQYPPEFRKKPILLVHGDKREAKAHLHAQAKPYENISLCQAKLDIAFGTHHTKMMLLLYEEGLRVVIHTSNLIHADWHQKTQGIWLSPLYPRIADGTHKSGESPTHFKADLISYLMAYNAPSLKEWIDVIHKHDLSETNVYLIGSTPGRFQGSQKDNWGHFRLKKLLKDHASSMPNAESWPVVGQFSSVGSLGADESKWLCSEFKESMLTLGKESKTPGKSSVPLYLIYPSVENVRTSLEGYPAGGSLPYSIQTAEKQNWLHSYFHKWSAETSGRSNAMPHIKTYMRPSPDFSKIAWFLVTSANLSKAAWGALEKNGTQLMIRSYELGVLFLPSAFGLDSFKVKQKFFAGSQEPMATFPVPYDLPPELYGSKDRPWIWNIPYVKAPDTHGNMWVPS
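Recombinant E. coli-expressed Tdp1 (1 nM) preincubated with compound 15 min at RT, then 5'-biotin/3'-phosphotyrosine-FITC DNA substrate (15 nM) added for 5 min. AlphaScreen beads (10 ug/ml) added, 10 min RT; tyrosine-FITC cleavage read as signal loss.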
Hits are given with their value; - = inactive; ? = inconclusive; . = no result given. Compounds with a hit are over-represented: about 18% of the library has one in this group of screens. Unless noted, calls come from the whole dose curve; as a rule, active = well fitted curve in the direction sought with a large enough effect; inconclusive = small, poorly fitted or top-dose-only effect, or another doubt; inactive = no such curve, though single readings can be large; an effect the other way counts as inactive or inconclusive.

SMILES | IL-1B inflam inh | DT40 TDP1 CPT | TDP1 cell noCPT | Six1-Eya2 blk | CtBP-E1A inh | TDP1 inh
CCCC(=O)n1nc(-c2ccco2)nc1SCc1ccccc1 | - | 3.66µM | ? | - | - | -
COC(=O)C1=CN(C)C=C(C(=O)OC)C1c1ccc(O)c(OC)c1 | - | - | - | - | - | -
C[C@H](CO)N1C[C@H](C)[C@@H](CN(C)S(=O)(=O)c2cn(C)cn2)Oc2c(NS(=O)(=O)c3ccccc3)cccc2C1=O | - | - | - | - | - | -
COc1cccc(CNC(=O)Cn2nc(C)c([N+](=O)[O-])c2C)c1 | - | - | - | - | . | .
COc1ccc(C(NC(=O)C2CCN(C/C=C/c3ccc(OC(C)=O)c(OC)c3)CC2)c2ccccn2)cc1 (centres undefined) | - | ? | 20.6µM | - | - | .
Cc1sc(-n2cccc2)c(C(C)NC(=O)Nc2cccc(C(F)(F)F)c2)c1C (centres undefined) | . | ? | 20.6µM | . | . | -
Cc1ccc(CN2CCS(=O)(=O)CC2)o1 | - | - | - | - | - | -
O=C(N/N=C/c1ccc([N+](=O)[O-])o1)c1cc2c(ccc3ccccc32)o1 | - | 10µM | ? | - | - | -
CCCCCCn1ccc(=N)cc1 | - | 0.206µM | 0.206µM | - | - | -
O=C(O)c1ccc2c(c1)C(=O)/C(=C/c1ccccc1)C2=O | - | - | - | ? | - | .
O=C(O)c1cc(=O)c2c(Cl)cc(Cl)cc2[nH]1 | - | - | - | - | - | -
CCS(=O)(=O)N1CCCc2cc(C(=O)Nc3cccc(C(C)=O)c3)ccc21 | . | ? | 25.9µM | . | . | -
COc1ccc(C(O)c2nc(-c3ccc(OC)c(OC)c3)cs2)cc1 (centres undefined) | - | 13µM | 18µM | - | - | .
Cc1ccc(-n2nc3ccc(NC(=O)/C=C/c4ccco4)cc3n2)cc1 | - | 21µM | ? | - | - | .
CCC(=O)N1c2ccccc2CC1C(=O)N1CCN(c2cccc(Cl)c2)CC1 (centres undefined) | . | ? | - | . | . | -
COCCNC(=O)C1CCCN(Cc2cccc(C(F)(F)F)c2)CC1 (centres undefined) | - | - | - | - | - | .
COc1cccc(-c2cn3c(n2)sc2cc(C(=O)NCCc4ccccc4)ccc23)c1 | . | 7.3µM | 7.3µM | . | . | -
CCCC(=O)N1CCN(c2nc3c(OC)ccc(Cl)c3s2)CC1 | ? | ? | - | - | - | -
Cc1ccc(C)c2sc(NC(=O)c3ccc(N4CCCCC4)c([N+](=O)[O-])c3)nc12 | ? | ? | 23µM | - | - | -
Cc1cccc(Nc2nc(-c3sc(C)nc3C)cs2)c1 | -54 | ? | 16µM | - | - | -
Cn1c(=N)n(CC(=O)c2ccc(Br)cc2)c2ccccc21 | . | 21µM | 18µM | - | - | .
Cc1ccc2oc(=O)c3cc(C(=O)NCc4ccco4)sc3c2c1 | - | - | - | - | - | -
O=C(C1CCCN(S(=O)(=O)c2ccc(F)cc2)C1)N(Cc1cccs1)C1CC1 (centres undefined) | - | 13µM | 18.4µM | - | - | -
CC(C)c1ccc(-c2nc(C(N)=O)c3c(n2)n(-c2ccc4c(c2)OCO4)c(=O)n3C)cc1 | . | . | . | . | . | -
CN(c1ccc(Cl)cc1)S(=O)(=O)c1nnc(NC(=O)c2ccco2)s1 | - | ? | ? | - | - | -
SMILES | IL-1B inflam inh | DT40 TDP1 CPT | TDP1 cell noCPT | Six1-Eya2 blk | CtBP-E1A inh | TDP1 inh
CC(=O)N1CCN(C(=S)NC(=O)c2ccc(F)cc2)CC1 | - | - | - | - | - | -
COc1cc2c(cc1OC)C(C)N(C(=O)c1cccc([N+](=O)[O-])c1)CC2 (centres undefined) | -53 | ? | ? | - | . | -
O=C1C=C(c2cccc(Cl)c2O)C[C@@H](c2ccc(Cl)cc2)C1 | - | ? | ? | - | - | -
O=[N+]([O-])c1ccc(OCC(O)CNCCNc2nccc(C(F)(F)F)n2)cc1 (centres undefined) | ? | - | ? | - | . | .
CC(Sc1nnc(-c2ccco2)n1C)C(=O)Nc1ccc(N2CCOCC2)cc1 (centres undefined) | - | - | - | - | - | -
CCOC(=O)C1CCCN(C(=O)c2sc3nc(C)nc(N(CC)CC)c3c2C)C1 (centres undefined) | - | 23µM | ? | - | - | -
